We go through 56 molecules from PubChem BioAssay AID485344 (National Center for Advancing Translational Sciences (NCATS), 2010).

Screen size: about 340,000 compounds; about 6,900 (2%) were called active. The sample holds actives, similar compounds and a random draw of the others, so the mix is not that of the screen. Rule as the data show it: active = inhibition above about 30%; inactive = below that, where a call was filed.

What is called inhibition is the drop in the measured response relative to a control, in per cent.

D(2) dopamine receptor (Homo sapiens), sequence (P14416 whole entry, looked up): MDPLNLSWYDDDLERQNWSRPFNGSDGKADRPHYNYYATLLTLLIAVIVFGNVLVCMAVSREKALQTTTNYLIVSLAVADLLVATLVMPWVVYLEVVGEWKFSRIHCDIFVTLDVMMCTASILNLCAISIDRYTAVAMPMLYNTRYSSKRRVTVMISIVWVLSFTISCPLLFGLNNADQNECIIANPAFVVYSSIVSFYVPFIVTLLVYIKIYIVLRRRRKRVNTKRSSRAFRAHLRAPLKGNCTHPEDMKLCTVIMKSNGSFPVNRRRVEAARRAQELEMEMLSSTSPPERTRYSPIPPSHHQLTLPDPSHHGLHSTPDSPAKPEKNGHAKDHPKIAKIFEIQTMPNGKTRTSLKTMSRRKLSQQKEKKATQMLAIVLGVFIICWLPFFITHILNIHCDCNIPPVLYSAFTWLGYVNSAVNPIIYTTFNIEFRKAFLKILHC

The target in the assay is D(2) dopamine receptor (Homo sapiens) (UniProt P14416). In words: HTS Assay for Allosteric Antagonists of the Human D2 Dopamine Receptor: Primary Screen for Antagonists. Also: 0% is about no effect. Conditions: HEK293 TREx D2 cells, calcium flux, dopamine EC80; at 10 µM; active compounds read high. The text has this:
NIH Chemical Genomics Center [NCGC] NIH Molecular Libraries Probe Centers Network [MLPCN] MLPCN Grant: NS064831-01 Assay Submitter (PI): David Sibley Dopamine receptors (DARs) are involved in the etiology and/or therapy of a number of neuropsychiatric and endocrine disorders. For instance, all receptor-based antiparkinsonian drugs work via stimulating the D2 DAR subtype whereas all FDA-approved antipsychotic agents are antagonists of this receptor. […] There are three different types of allosteric modulators that we are seeking, two of which will stimulate or augment receptor signaling, allosteric agonists and potentiators, while the third, allosteric antagonists, will attenuate receptor signaling. The present primary screening assay measures compound antagonism after an EC80 addition of dopamine by tracking calcium flux in a […], inducible Hek293 Trex D2 cell line.
Freshly passaged cells are plated in 1536 well black, clear bottom plates at a density of 4000 cells/well in 3 ul of complete media containing 1x tetracycline inducer. After an overnight incubation at 30 C in 5% CO2, cells are loaded with 2 ul of the no wash Calcium Assay Kit (ABD Bioquest) and incubated at room temperature for 30 to 90 minutes. Agonist read: A 10 cycle (1 second/cycle) baseline measurement is taken and then the FDSS online 1536 pintool delivers 23 nl of compound library (as well as dopamine controls) to the plate. The plate is measured for kinetically at 1 cycle/sec for 180 seconds. Following the 180 second read, 1 ul of an EC80 (negative modulation assay) is delivered by an onboard pipette head. Measurements are taken kinetically for an additional 180 seconds.
(In general: Calcium assays in cells follow changes in intracellular calcium, usually with a dye or a luminescent sensor.)
`O=C(Cn1cc(-c2nnnn2-c2ccc(Cl)cc2)c(=O)c2ccccc21)c1ccccc1`: the inhibition is -5.55% (inactive).
As for `Cc1ccc(CNC(=O)c2cc(-c3ccccc3C)n(CC3CC(c4cccc([N+](=O)[O-])c4)=NO3)n2)cc1` (stereo unspecified), the inhibition was 6.93% (inactive).
To `S=C(NCCc1ccccc1)NCc1ccccc1Cl` belongs -2.45% (inactive); to `CCc1ccc(-c2nn(-c3ccccc3C)cc2C(=O)N2CCN(C3CCS(=O)(=O)C3)CC2)cc1` (stereo unspecified), 3.49% (inactive).
On to `CC(=O)N(C)c1ccc(NC(=O)Nc2cccc3ccccc23)cc1`, for which the inhibition is 11.1% (inactive).
As to `N#Cc1ccc(C(c2ccc(C#N)cc2)n2cncn2)cc1`, the inhibition is 48.6% (active).
Regarding `CCN(CC(=O)Nc1ccc(S(=O)(=O)N2CCCC2)cc1)CC(=O)Nc1cccc(OC)c1`, the inhibition was -1.82% (inactive).
In the case of `CCN(C(=O)CN1C(=O)/C(=C/c2ccc(F)cc2)SC1=S)C1CCS(=O)(=O)C1` (stereo unspecified), the inhibition was -6.17% (inactive).
As for `CCC1(CC)Cc2ccccc2-c2nc3ccccc3c(=O)n21`, the inhibition is 5.55% (inactive).
`COc1ccc(Cn2c(=S)[nH]c3cc(C(=O)NCCCN4CCOCC4)ccc3c2=O)cc1`: the inhibition is 35.6% (active).
Take `O=S(=O)(Nc1ccc(-n2cnnn2)cc1)c1ccc(Cl)cc1`: the inhibition is -3.4% (inactive).
Turning to `COc1cc(CN2CCCN(C)CC2)c([N+](=O)[O-])cc1OC`, the inhibition was 24.2% (inactive).
Consider `Cc1ccnc(Nc2nc3ccccc3s2)n1`, for which the inhibition is 39.5% (active).
The result for `CC1Cc2ccccc2N1C(=O)c1cc2sccc2n1Cc1ccccc1` (stereo unspecified) reads 8.45% (inactive); that for `O=C(CN1CCN(c2cccc(Cl)c2)CC1)Nc1ccc(S(=O)(=O)N2CCOCC2)cc1`, 30.5% (active); that for `C/C(=N\NC(=O)CC(C)C)c1c(C(F)(F)F)[nH]n(-c2nc3ccccc3s2)c1=O`, -4.59% (inactive).
As to `O=C(NCCc1ccc(F)cc1)c1ccc2nccnc2c1`, the inhibition is -19% (inactive).
To `Cc1csc(=O)n1CCC(=O)OCC(=O)NNC(=O)c1ccc(Br)cc1` belongs -9.52% (inactive).
To `CNS(=O)(=O)c1cccc(C(=O)OCC(=O)N2c3ccccc3NC(=O)C2(C)C)c1` belongs -3.21% (inactive); to `CC(C)c1ccc(OCC(O)CN2CCN(c3ccccn3)CC2)cc1` (stereo unspecified), 74.5% (active); to `O=C(Nc1ccccc1F)c1ccc(S(=O)(=O)N2CCCCCC2)cc1`, -10.1% (inactive).
With `CC(C)CNC(=O)c1cc(-c2ccc(Br)cc2)on1`, the inhibition was -7.31% (inactive).
The result for `CCOC(=O)CN1C(=O)C(=O)c2cc(C)ccc21` reads 37% (active).
To `CC12CCC(=O)N1C(C(=O)NCCN1C(=O)S/C(=C\c3ccccc3F)C1=O)CS2` (stereo unspecified) belongs -9.13% (inactive); to `CC(C#N)(NC(=O)CN1CCN(S(=O)(=O)c2cc(C(F)(F)F)ccc2Cl)CC1)C1CC1` (stereo unspecified), 12.9% (inactive); to `COc1ccc(F)cc1C(=O)COC(=O)c1n[nH]c(=O)c2ccccc12`, -10.9% (inactive).
The result for `CC1Cc2ccccc2N1S(=O)(=O)c1cccc(C(=O)NCC(c2ccco2)N2CCCC2)c1` (stereo unspecified) reads -15% (inactive); that for `CC(=O)N/C(=C/c1ccc(Cl)cc1)C(=O)NCCc1c[nH]c2ccccc12`, 31% (active); that for `CN(CC(=O)NCc1ccc2c(c1)OCO2)CC(=O)Nc1ccc(F)c(F)c1F`, -25.8% (inactive).
Turning to `O=C(NC(=S)N1CCN(Cc2ccccc2)CC1)c1ccccc1`, the inhibition is 31.2% (active).
`O=C(CCCCn1c(=O)[nH]c2ccccc2c1=O)NCc1ccc2c(c1)OCO2`: the inhibition is -1.23% (inactive).
Turning to `Cc1ccc(C)c(S(=O)(=O)Nc2cccc(-n3cnnn3)c2)c1`, the inhibition was 4.04% (inactive).
For `C[C@H](NC(=O)c1ccccc1Cl)C(=O)OCC(=O)N1CCN(c2ccccc2)CC1`, the inhibition is 8.27% (inactive).
With `O=C(CCS(=O)(=O)c1cccc2nsnc12)N1CCN(c2ccccc2F)CC1`, the inhibition is -8.03% (inactive).
In the case of `CC(C)(C)n1ncc2c(=O)n(Cc3c(Cl)cccc3Br)cnc21`, the inhibition is -6.49% (inactive).
The result for `Cc1ccc(S(=O)(=O)N(C)CC(=O)NCC(c2ccc(F)cc2)N2CCOCC2)cc1` (stereo unspecified) reads 12.3% (inactive); that for `CN(C)CCn1c2c(c(SCC(=O)NCc3ccccc3)nc1=O)CCC2`, -8.18% (inactive); that for `CCC(C)NC(=O)c1ccc(NC(=O)CC2SC(N3CCCCC3)=NC2=O)cc1` (stereo unspecified), -4.54% (inactive).
Turning to `COc1ccc(OC)c(/C=C/C(=O)c2ccc3c(c2)OCO3)c1`, the inhibition is 6.23% (inactive).
To `COc1ccc(Cl)cc1NC(=O)CN(C)C(=O)c1ccc2n[nH]nc2c1` belongs -5.47% (inactive); to `O=C(Nc1ccccc1C(=O)Nc1ccncc1)c1ccc([N+](=O)[O-])cc1`, -16% (inactive).
Turning to `Cc1ccc(C)c(OCC(=O)N2CCN(C(=O)c3ccco3)CC2)c1`, the inhibition is -1.29% (inactive).
As for `COC(=O)CNc1nc(Cl)nc(N2CCC(C)CC2)n1`, the inhibition is 35.9% (active).
`Cc1ccc(-c2nn(-c3ccccc3)cc2C(=O)NC2CCC(O)CC2)cc1` (stereo unspecified): the inhibition was 11.3% (inactive).
Regarding `CCOC(=O)C(C)N(c1ccccc1Cl)S(C)(=O)=O` (stereo unspecified), the inhibition was -9.97% (inactive).
To `O=C(NC(=O)c1ccccc1)NC(=O)c1ccccc1` belongs 27% (inactive).
The result for `COc1ccc(CC2c3cc(OC)c(OC)cc3CC[N+]2(C)CCC(=O)OCCCCCOC(=O)CC[N+]2(C)CCc3cc(OC)c(OC)cc3C2Cc2ccc(OC)c(OC)c2)cc1OC` (stereo unspecified) reads 2.9% (inactive); that for `CCN1CCN(C(=O)Cn2nc(C)n3c(cc4c(OC)cccc43)c2=O)CC1`, 35.3% (active).
For the molecule `CC(=O)Nc1ccc(S(=O)(=O)N2CCn3cccc3C2C)cc1` (stereo unspecified), the inhibition was 2.61% (inactive).
As to `CCOc1ccc(S(=O)(=O)N2CCC(C(=O)OCc3ccc(OC)cc3)CC2)cc1`, the inhibition was 5.17% (inactive).
For `CC(=O)N1C(=O)C2(Nc3ccccc3N2)c2ccccc21`, the inhibition was 34.2% (active).
The result for `O=C(NC1CCN(Cc2ccccc2)CC1)c1ccccc1F` reads 21.8% (inactive); that for `CCOc1cc2[nH]c(=O)n(Cc3ccc(C(=O)NCCCN4CCCC4=O)cc3)c(=O)c2cc1OCC`, 9.71% (inactive); that for `CC(C)Cn1c(N2CCN(C(=O)/C=C/c3ccccc3)CC2)nc2ccccc21`, -10.5% (inactive).
As to `COc1ccccc1CC(=O)NCCc1c[nH]c2ccccc12`, the inhibition was -11.6% (inactive).
To `COc1ccc(CCNC(=O)c2cnc(Cl)c(Cl)c2)cc1` belongs 2.2% (inactive).
